The source made the active and inactive calls. How the source made its calls: active means hit-call score of the fitted dose curve at least 0.9, where 1 is the maximum; inactive means score below 0.9.

Experiment [1] can be described thus: APR_HepG2_P-H2AX_72hr: Apredica 72-hour HepG2 Assay for H2AX Phosphorylation (AID 2282916).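 Further: phospho-histone H2A.x immunostain intensity per cell marking DNA damage.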 To be noted: imaging, actives raise or lower the signal. In short, it runs like this:
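HepG2 human liver cells were exposed for 72 hr to compounds at 0.39–200 uM (10 concentrations, duplicate per plate) in 0.5% v/v DMSO. Fixed, permeabilized cells were immunolabeled for phospho-histone H2A.x with Hoechst 33342 and imaged by HCS fluorescence; bidirectional fit versus DMSO.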

Experiment [2] is described as follows: APR_HepG2_MitoMembPot_72hr: Apredica 72-hour HepG2 Assay for Mitochondrial Membrane Potential (AID 2282917). To be noted: imaging, actives raise or lower the signal. In short, it runs like this: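 HepG2 cells dosed 72 hr with compound at 0.39–200 uM in duplicate, 0.5% v/v DMSO final. Mitochondria stained with 250 nM MitoTracker Red CMXRos for 30 min before formaldehyde fixation, imaged by high-content fluorescence; bidirectional fit versus DMSO.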

Experiment [3] in a line: APR_HepG2_MitoticArrest_72hr: Apredica 72-hour HepG2 Assay for Mitotic Arrest (AID 2282918). The note with it: high-content imaging, actives raise or lower the signal. In short, it runs like this:
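HepG2 cells treated 72 h at 0.39–200 uM, 0.5% DMSO final; formaldehyde-fixed, stained with Hoechst 33342 and phospho-histone H3 antibody, imaged by high-content fluorescence; bidirectional fit versus DMSO.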

Experiment [4] in a line: APR_HepG2_MicrotubuleCSK_72hr: Apredica 72-hour HepG2 Assay for Microtubule CSK Stabilty (AID 2282919). To be noted: HepG2 microtubule cytoskeleton, high-content imaging, actives raise or lower the signal. In short, it runs like this: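 HepG2 cells were exposed 72 hr to compound at 0.39–200 uM in duplicate (0.5% DMSO final), then fixed and permeabilized. Alpha-tubulin immunofluorescence was imaged by high-content microscopy, with bidirectional fitting against DMSO and taxol as positive control.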

A short description of experiment [5]: APR_HepG2_P-H2AX_24hr: Apredica 24-hour HepG2 Assay for H2AX Phosphorylation (AID 2282920). To be noted: high-content imaging, actives raise or lower the signal. The gist of the method: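 HepG2 cells dosed 24 h at 0.39–200 uM (10 points, duplicate, 0.5% DMSO final). Formaldehyde-fixed and permeabilized, then immunostained for phospho-H2A.x with Hoechst. Fluorescence quantified by high-content imaging, fitted bidirectionally versus DMSO.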

A short description of experiment [6]: APR_HepG2_StressKinase_72hr: Apredica 72-hour HepG2 Assay for Stress Kinase (AID 2282921). The note with it: HepG2 stress kinase (phospho-c-Jun) imaging, actives raise or lower the signal. The gist of the method: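 Cells were exposed for 72 h to ten concentrations (0.39–200 uM, duplicate) at 0.5% v/v DMSO final, then fixed with 3.7% formaldehyde, permeabilized and immunostained for phospho-c-Jun (Cy3 secondary) with Hoechst nuclear counterstain.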

The nature of experiment [7]: APR_HepG2_StressKinase_24hr: Apredica 24-hour HepG2 Assay for Stress Kinase (AID 2282922). The note with it: HepG2 stress kinase (phospho-c-Jun) imaging, actives raise or lower the signal. In short, it runs like this: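 HepG2 cells exposed 24 h to 0.39–200 uM compound in duplicate (0.5% v/v DMSO final). Cells fixed in 3.7% formaldehyde, permeabilized and immunostained for phospho-c-Jun; read by high-content fluorescence imaging, fitted bidirectionally against DMSO.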

A short description of experiment [8]: APR_HepG2_p53Act_72hr: Apredica 72-hour HepG2 Assay for p53 Activation (AID 2282923).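 Further: average cellular p53 protein immunofluorescence intensity in HepG2 cells.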 The note with it: high-content imaging, actives raise or lower the signal. In short, it runs like this:
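Cells were dosed for 72 hr with compounds at 0.39–200 uM in duplicate (final DMSO 0.5% v/v), then fixed in 3.7% formaldehyde, permeabilized with Triton X-100 and immunostained for p53 (Cy5) with Hoechst 33342 nuclear counterstain.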

A short description of experiment [9]: APR_HepG2_MitoMass_72hr: Apredica 72-hour HepG2 Assay for Mitochondrial Mass (AID 2282924).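 Further: MitoTracker Red CMXRos stain intensity per cell imaged as mitochondrial mass.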 The note with it: high-content imaging, actives raise or lower the signal. The gist of the method:
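HepG2 cells dosed 72 hr at 0.39–200 uM (0.5% DMSO), in duplicate. MitoTracker Red CMXRos 250 nM loaded 30 min before formaldehyde fixation; high-content fluorescence imaging, bidirectional fit versus DMSO.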

The nature of experiment [10]: APR_HepG2_NuclearSize_72hr: Apredica 72-hour HepG2 Assay for Nuclear Size (AID 2282925). The note with it: high-content imaging, actives raise or lower the signal. The gist of the method: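 HepG2 cells dosed 72 h at 0.39–200 uM (10 concentrations, duplicate) in 0.5% v/v DMSO final. Fixed, Hoechst 33342-stained nuclei imaged; nuclear diameter measured by automated image analysis. Bidirectional fit versus DMSO.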

A short description of experiment [11]: ATG_CRE_CIS: Attagene CIS-FACTORIAL HepG2 Assay for human cAMP Responsive Element (CRE) binding protein 3 (AID 2282926). The note with it: HepG2 CRE cis-reporter, Attagene multiplexed mRNA; actives raise or lower the signal. The gist of the method:
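HepG2 cells transiently transfected with cis-element-driven multiple reporter transcription units; CRE reporter mRNA measured 24 h after dosing by RT-PCR, 6-FAM labelling, HpaI digestion and capillary electrophoresis. Bidirectional fit versus DMSO baseline.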

For experiment [12], the target named is CCAAT/enhancer-binding protein beta (Homo sapiens) (UniProt P17676). Put plainly: ATG_C_EBP_CIS: Attagene CIS-FACTORIAL HepG2 Assay for human CCAAT/Enhancer Binding Protein (C/EBP) beta (AID 2282927). The note with it: HepG2 Attagene cis-factorial transcription factor reporter; actives raise or lower the signal. In short, it runs like this: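 Transiently transfected HepG2 (MRTU library, endogenous TF-driven promoters); 24 h dosing; total RNA → oligo(dT) RT → PCR → 6-FAM primer extension → HpaI digest → CE; fit bidirectionally vs DMSO.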
CCAAT/enhancer-binding protein beta (Homo sapiens), sequence (P17676 whole entry, looked up): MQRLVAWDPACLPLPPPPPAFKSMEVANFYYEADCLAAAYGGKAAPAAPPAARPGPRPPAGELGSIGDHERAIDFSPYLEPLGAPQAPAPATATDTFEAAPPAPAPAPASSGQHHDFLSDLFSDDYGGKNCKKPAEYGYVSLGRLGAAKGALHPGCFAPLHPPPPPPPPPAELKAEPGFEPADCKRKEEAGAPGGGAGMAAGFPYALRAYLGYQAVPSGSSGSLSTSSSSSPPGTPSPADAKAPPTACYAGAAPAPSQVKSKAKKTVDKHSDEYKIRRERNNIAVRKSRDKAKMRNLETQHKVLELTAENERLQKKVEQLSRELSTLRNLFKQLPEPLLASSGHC

Experiment [13] in a line: ATG_CMV_CIS: Attagene CIS-FACTORIAL HepG2 Assay for human CMV (Internal Marker) (AID 2282928).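 Further: endpoint acts as a background internal control marker rather than a target.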 To be noted: HepG2 CMV promoter reporter, transcription factor profiling; actives raise or lower the signal. In short, it runs like this: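 Cell system: HepG2, transiently transfected multiple reporter units under cis promoters. Exposure: 24 h. Detection: RT-PCR, FAM labeling, HpaI digestion, capillary electrophoresis. Analysis: bidirectional, DMSO baseline.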

The nature of experiment [14]: ATG_DR4_LXR_CIS: Attagene CIS-FACTORIAL HepG2 Assay for human Liver X Receptor (LXR), DR4 submotif (AID 2282929). To be noted: HepG2 Attagene DR4 cis-reporter, mRNA transcription; actives raise or lower the signal. In short, it runs like this: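 Transiently transfected HepG2 liver cells; cis-regulated reporters; 24 h dosing. RT-PCR plus CE read-out of reporter mRNA. DMSO baseline, bidirectional curve fitting.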

The target of experiment [15] is Aryl hydrocarbon receptor (Homo sapiens) (UniProt P35869). Put plainly: ATG_Ahr_CIS: Attagene CIS-FACTORIAL HepG2 Assay for human Aryl Hydrocarbon Receptor (Ahr) (AID 2282930). The note with it: HepG2 AhR cis-factorial reporter transcription; actives raise or lower the signal. In short, it runs like this:
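Read-out: reporter mRNA quantified by RT-PCR with fluorescent primer extension and capillary electrophoresis. Human HepG2 liver cells carried transfected cis-promoter reporter units and were exposed to chemical for 24 h; gain or loss fitted relative to DMSO.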

Experiment [16] in a line: ATG_AP_2_CIS: Attagene CIS-FACTORIAL HepG2 Assay for human Activator Protein 2 (AP-2) (AID 2282932). To be noted: HepG2 AP-2 cis-reporter, Attagene transcription factor profiling; actives raise or lower the signal. The gist of the method: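 Multiplexed mRNA reporter assay in HepG2: cis-regulated units report endogenous factor activity after 24 h treatment. Fluorescence from capillary electrophoresis of RT-PCR products gives the signal, with DMSO as baseline.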

The nature of experiment [17]: ATG_BRE_CIS: Attagene CIS-FACTORIAL HepG2 Assay for human Bone Morphogenetic Protein (BMP) Response Element (BRE) (AID 2282933). The note with it: HepG2 BMP response element reporter, Attagene transcription factor profiling; actives raise or lower the signal. In short, it runs like this:
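A HepG2 multiplex reporter system measured inducible reporter mRNA 24 h post-dosing. Detection: RT-PCR, 6-FAM primer extension, HpaI digestion, capillary electrophoresis. Activity fitted bidirectionally relative to DMSO.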

Experiment [18] deals with Retinoic acid receptor alpha (Homo sapiens) (UniProt P10276). Put plainly: ATG_DR5_RAR_CIS: Attagene CIS-FACTORIAL HepG2 Assay for human Retinoic Acid Receptor Alpha (RARE), DR5 submotif (AID 2282934). To be noted: HepG2 Attagene cis-factorial RARE DR5 reporter, mRNA; actives raise or lower the signal. The gist of the method:
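Read-out: DR5-driven reporter transcript measured by RT-PCR, 6-FAM primer extension, HpaI digest and capillary electrophoresis. Human HepG2 liver cells carry transiently transfected cis-element reporter constructs; dosing lasts 24 h. Gain or loss of signal fitted against DMSO baseline.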

Aryl hydrocarbon receptor (Homo sapiens), sequence (P35869 whole entry, looked up): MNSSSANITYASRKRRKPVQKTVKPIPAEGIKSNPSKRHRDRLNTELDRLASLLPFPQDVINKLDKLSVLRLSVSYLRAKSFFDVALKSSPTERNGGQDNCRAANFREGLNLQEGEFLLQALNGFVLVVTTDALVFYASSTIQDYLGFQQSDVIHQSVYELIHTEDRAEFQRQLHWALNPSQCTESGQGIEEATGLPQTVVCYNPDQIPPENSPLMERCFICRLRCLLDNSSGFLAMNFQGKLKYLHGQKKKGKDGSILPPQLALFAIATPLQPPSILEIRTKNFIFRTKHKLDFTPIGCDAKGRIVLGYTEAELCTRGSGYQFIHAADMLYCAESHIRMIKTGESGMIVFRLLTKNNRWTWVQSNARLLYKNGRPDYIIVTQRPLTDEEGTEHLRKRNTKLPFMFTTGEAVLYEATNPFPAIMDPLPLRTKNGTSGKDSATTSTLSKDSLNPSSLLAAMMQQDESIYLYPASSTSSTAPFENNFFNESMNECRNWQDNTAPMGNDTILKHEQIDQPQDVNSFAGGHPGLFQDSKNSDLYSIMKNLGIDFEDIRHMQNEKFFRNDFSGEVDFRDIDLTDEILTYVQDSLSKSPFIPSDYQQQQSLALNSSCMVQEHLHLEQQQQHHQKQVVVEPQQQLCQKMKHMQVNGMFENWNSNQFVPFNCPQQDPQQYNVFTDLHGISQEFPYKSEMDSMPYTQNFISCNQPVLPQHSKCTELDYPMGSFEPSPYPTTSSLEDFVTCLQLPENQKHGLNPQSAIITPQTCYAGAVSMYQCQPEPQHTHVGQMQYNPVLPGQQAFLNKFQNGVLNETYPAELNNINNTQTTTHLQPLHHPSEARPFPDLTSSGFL
Retinoic acid receptor alpha (Homo sapiens), sequence (P10276 whole entry, looked up): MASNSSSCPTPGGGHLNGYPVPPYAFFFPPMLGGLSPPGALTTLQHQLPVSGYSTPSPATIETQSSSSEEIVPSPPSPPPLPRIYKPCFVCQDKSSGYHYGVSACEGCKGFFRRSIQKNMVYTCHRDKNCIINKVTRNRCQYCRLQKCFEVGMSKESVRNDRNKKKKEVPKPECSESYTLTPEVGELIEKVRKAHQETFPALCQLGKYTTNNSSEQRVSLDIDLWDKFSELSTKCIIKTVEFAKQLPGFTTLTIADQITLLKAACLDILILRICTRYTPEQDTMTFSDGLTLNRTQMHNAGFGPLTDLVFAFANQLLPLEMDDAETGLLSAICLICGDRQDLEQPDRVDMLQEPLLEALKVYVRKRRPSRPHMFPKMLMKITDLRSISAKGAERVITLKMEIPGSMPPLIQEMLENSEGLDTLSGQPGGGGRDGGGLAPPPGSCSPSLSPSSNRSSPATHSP

In the case of `CN1CSC(=S)N(C)C1`, the AC50 in [1] was 4.12 µM (active); in [4], 66.4 µM (active); in experiment [5], 21.8 µM (active); in [7] it was 26.3 µM (active); in experiment [9] it was 57.2 µM (active); in [11], 50 µM (active). Besides, the AC50 in experiment [17] is 15.4 µM (active). In addition, the call in [2], in experiment [3], in experiment [6], in experiment [8], in [10] and in experiment [12] was inactive. For the same compound, the compound was classed as inactive in experiment [13], in experiment [14], in experiment [15], in [16] and in [18].

`CCN(CC)C(=O)SCc1ccc(Cl)cc1`: the compound was classed as inactive in experiment [1], in experiment [2], in experiment [3], in experiment [4], in experiment [5] and in experiment [6]. For the same compound, the call in experiment [7], in experiment [8], in experiment [9], in experiment [10], in [11] and in [13] was inactive. For the same compound, the call in [14], in [15], in [16] and in [18] was inactive. Moreover, the results for the AC50 in experiment [12] and in [17] were 8.69 µM (active) and 50 µM (active), respectively.

For the compound `COP(=S)(OC)Oc1ccc(SC)c(C)c1`, the compound was classed as inactive in experiment [1], in experiment [2], in [3], in experiment [4], in experiment [5] and in [6]. Besides, the compound was classed as inactive in experiment [7], in experiment [8], in [9], in [10], in [11] and in experiment [12]. For the same compound, the compound was classed as inactive in experiment [13], in experiment [16], in experiment [17] and in experiment [18]. Also, the AC50 in experiment [14] is 29.2 µM (active); in [15] it was 10.6 µM (active).

For `CCOCN(C(=O)CCl)c1c(C)cccc1CC`, the call in experiment [1], in [2], in [6], in experiment [7], in experiment [8] and in [9] was inactive. Besides, the outcome in [10], in experiment [11], in [12], in [13], in experiment [14] and in experiment [15] was inactive. Also, the call in [16], in [17] and in experiment [18] was inactive. Further, the results for the AC50 in [3], in [4] and in [5] were 93 µM (active), 13.9 µM (active) and 30.9 µM (active), respectively.

As to `CCCN(CCC)c1c([N+](=O)[O-])cc(C(F)(F)F)cc1[N+](=O)[O-]`, the compound was classed as inactive in experiment [1], in experiment [2], in experiment [3], in [4], in experiment [5] and in experiment [6]. Besides, the call in experiment [7], in experiment [9], in experiment [10], in experiment [11], in [15] and in experiment [16] was inactive. Also, the compound was called inactive in [17]. For the same compound, the AC50 is 2.59 µM (active) in [12], 82.3 µM (active) in [13] and 24.1 µM (active) in [14].

As to `COP(=S)(OC)Oc1ccc([N+](=O)[O-])cc1`, the result in [1], in experiment [2], in experiment [3], in [4], in experiment [5] and in experiment [6] was inactive. For the same compound, the compound was classed as inactive in [7], in experiment [8], in experiment [9], in [10], in [11] and in [12]. The result in experiment [13], in [14], in [15], in experiment [16], in experiment [17] and in [18] was inactive.

For orientation: AC50 means the concentration giving half of the maximal activity seen.

Source of the values: PubChem BioAssay (EPA / NIEHS).
